Unmarked numbers belong to inactive results. Active and inactive are the calls of the source. Cut-off read from the data, not from the text of the source: active = inhibition above about 42%; inactive = the rest.
target: Nuclear receptor subfamily 5 group A member 2 (Homo sapiens) (UniProt O00482); assay: NR5A2 activity suppression in reporter cells – cell-based, luminescence, confirmation (AID 651613); settings: cell-based LRH-1 luciferase reporter, inverse agonism; at 3.6 µM; hits give high values;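 note: HEK293T cells co-transfected with LRH-1 and StAR promoter luciferase reporter; 0% = vehicle wells and 100% = parental cells lacking receptor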
Sequence (O00482 whole entry, looked up): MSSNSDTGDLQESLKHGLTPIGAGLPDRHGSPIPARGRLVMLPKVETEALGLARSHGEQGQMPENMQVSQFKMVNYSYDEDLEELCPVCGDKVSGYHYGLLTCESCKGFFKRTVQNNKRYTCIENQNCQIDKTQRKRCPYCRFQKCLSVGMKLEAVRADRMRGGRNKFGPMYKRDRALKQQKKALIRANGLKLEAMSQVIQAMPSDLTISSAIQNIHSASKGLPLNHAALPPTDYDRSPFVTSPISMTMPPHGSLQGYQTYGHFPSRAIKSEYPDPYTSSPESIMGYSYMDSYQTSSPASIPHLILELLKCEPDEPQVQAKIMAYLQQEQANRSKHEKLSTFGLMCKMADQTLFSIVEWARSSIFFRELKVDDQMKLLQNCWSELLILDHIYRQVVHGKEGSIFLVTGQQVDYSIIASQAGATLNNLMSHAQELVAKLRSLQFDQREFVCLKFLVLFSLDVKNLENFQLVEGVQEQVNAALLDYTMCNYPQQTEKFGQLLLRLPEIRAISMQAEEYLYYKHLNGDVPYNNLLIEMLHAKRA

Question: `CCc1c(O)nc(SCC(=O)Nc2ccc(OC)cc2)n(C2CCCCC2)c1=O` was tested. Which inhibition did it give?
Answer: Its inhibition is 55.5% (active).

Question: For `CCCCCCCCn1c2c(c(=N)c3ccccc31)CCC2`, which inhibition is on record?
Answer: Its inhibition is 110% (active).

Question: `O=C1C=C(N2CCCCCC2)C2(CCCCC2)O1` was tested. Which inhibition did it give?
Answer: The inhibition was 58.5% (active).

Question: How did the inhibition turn out when `O=C(CSC1=NC2(CCCCCC2)N=C1c1ccccc1)Nc1ccc2c(c1)OCCO2` was run?
Answer: Its inhibition is 60.2% (active).

Question: Which inhibition does the source give for `O=C(c1ccc([N+](=O)[O-])o1)N1CCN(c2nc3c(Cl)cccc3s2)CC1` here?
Answer: The inhibition was 64.6% (active).

Question: How did the inhibition turn out when `CS(=O)(=O)N1CCN(c2ccc(NC(=O)CSc3nnc(-c4ccco4)o3)cc2)CC1` was run?
Answer: The inhibition was 54% (active).

Question: Which inhibition does the source give for `COc1cccc(-c2cc(NC=O)c3ncc(-c4ccc(C(C)=O)cc4)n3c2)c1` here?
Answer: The inhibition was 65.2% (active).

Question: `Cc1ccccc1C(=O)NC1CCN(CC(=O)Nc2ccc(Br)cc2)CC1` was tested. Which inhibition did it give?
Answer: The inhibition was 59.1% (active).

Question: Which inhibition does the source give for `O=C(c1ccc([N+](=O)[O-])s1)N1CCN(c2ncccn2)CC1` here?
Answer: The inhibition was 30.8%.

Question: `O=C(CSc1ncnc2c1cnn2-c1ccccc1)Nc1ccc2c(c1)OCO2` was tested. Which inhibition did it give?
Answer: Its inhibition is 55.6% (active).

Question: `COc1ccc2nc(N3CCN(C(=O)c4ccc([N+](=O)[O-])o4)CC3)sc2c1` was tested. Which inhibition did it give?
Answer: The inhibition was 64.3% (active).

Question: `Cc1nnsc1C(=O)NC1CCCc2c1cnn2-c1ccc(F)cc1F` (stereo not given) was tested. Which inhibition did it give?
Answer: The inhibition was 59.4% (active).

Question: `CN(C)S(=O)(=O)c1cccc(CSCc2cccc(S(=O)(=O)N(C)C)c2)c1` was tested. Which inhibition did it give?
Answer: Its inhibition is 59% (active).

Question: `O=C(CSc1n[nH]c(-c2ccccc2)n1)Nc1ccc(F)cc1F` was tested. Which inhibition did it give?
Answer: The inhibition was 58.4% (active).

Question: How did the inhibition turn out when `Cc1c(Cl)cccc1NC(=O)CS(=O)(=O)c1ccccc1` was run?
Answer: Its inhibition is 55.1% (active).

Question: Which inhibition does the source give for `O=C(CSc1nnnn1C1CCCC1)Nc1ccc2c(c1)OCCO2` here?
Answer: Its inhibition is 44.7% (active).

Question: How did the inhibition turn out when `COc1ccc2c(c1)CCN(C(=O)CCl)C2C1C(=O)CCCC1=O` (stereo not given) was run?
Answer: Its inhibition is 59% (active).

Question: Which inhibition does the source give for `CCOC(=O)C1CCCN(S(=O)(=O)c2ccc(S(=O)(=O)N(CC)CC)cc2)C1` (stereo not given) here?
Answer: The inhibition was 60.3% (active).

Question: Which inhibition does the source give for `COCC(C)n1c(-c2ccc3c(c2)NC(=O)CO3)csc1=Nc1ccc(OC(F)F)cc1` (stereo not given) here?
Answer: Its inhibition is 79.3% (active).

Question: With `COc1ccc(NC(=O)CSc2n[nH]c(-c3ccccn3)n2)cc1` as the compound, how does the inhibition read?
Answer: Its inhibition is 32.4%.

Question: `COc1ccc(C(=O)C(C)Oc2cccc(NC(=O)c3cccc([N+](=O)[O-])c3)c2)cc1` (stereo not given) was tested. Which inhibition did it give?
Answer: Its inhibition is 35.4%.

Question: `COc1cccc(C(C)(O)c2nc(-c3cccc(C#N)c3)cs2)c1` (stereo not given) was tested. Which inhibition did it give?
Answer: Its inhibition is 55.2% (active).

Question: How did the inhibition turn out when `O=[N+]([O-])c1ccc(/C=N/n2c(CO)nc3ccccc32)s1` was run?
Answer: Its inhibition is 62.2% (active).

Question: `O=C(Nc1cccc2ccccc12)c1ccc([N+](=O)[O-])o1` was tested. Which inhibition did it give?
Answer: The inhibition was 68.5% (active).

Question: For `CCOc1ccc(NC(=O)CSc2nc3[nH]ncc3c(=O)[nH]2)cc1`, which inhibition is on record?
Answer: Its inhibition is 56.8% (active).

Question: Which inhibition does the source give for `NC(=S)N/N=C/c1ccc(C(F)(F)F)cc1` here?
Answer: Its inhibition is 48.1% (active).

Question: With `COc1ccccc1Nc1nc(NCCCCO)nc(N2CCCC2)n1` as the compound, how does the inhibition read?
Answer: Its inhibition is 30.2%.

Question: For `Cc1ccc(NC(=O)c2ccc([N+](=O)[O-])o2)c(C)c1`, which inhibition is on record?
Answer: Its inhibition is 54.7% (active).

Question: Which inhibition does the source give for `O=C(Nc1nc(-c2cccs2)cs1)c1ccc([N+](=O)[O-])o1` here?
Answer: Its inhibition is 51.9% (active).

Question: How did the inhibition turn out when `S=C(Nc1cccnc1)Nc1cccc2cnccc12` was run?
Answer: Its inhibition is 17.3%.

Question: `CCOC(=O)c1ccc(N=Cc2cnc(N)nc2N)cc1` was tested. Which inhibition did it give?
Answer: Its inhibition is -2.86%.

Question: With `COc1ccc(NC(=O)CN2C(=O)NC(C)(c3ccc(C)cc3)C2=O)c([N+](=O)[O-])c1` (stereo not given) as the compound, how does the inhibition read?
Answer: The inhibition was 56.2% (active).

Question: How did the inhibition turn out when `CC(C)(C)c1ccc(C(=O)Nc2ccc(C(=O)NCc3cccnc3)cc2)cc1` was run?
Answer: Its inhibition is 90.4% (active).

Question: `Cc1ccc2c(c1)N(C)/C(=C/c1cccc[n+]1C)S2` was tested. Which inhibition did it give?
Answer: The inhibition was 61.8% (active).

Question: With `Cc1cccc(C)c1NC(=O)C(c1ccc(C(F)(F)F)cc1)n1c(=O)c(-c2cc3ccccc3[nH]2)nc2ccccc21` (stereo not given) as the compound, how does the inhibition read?
Answer: The inhibition was 23.7%.

Question: Which inhibition does the source give for `COc1ccc2c(/C=C/c3cc[n+](C)cc3)c[nH]c2c1` here?
Answer: The inhibition was 64.1% (active).

Question: For `CCOc1ccc(NC(=O)COC(=O)C2COc3ccccc3O2)cc1` (stereo not given), which inhibition is on record?
Answer: The inhibition was 35.4%.

Question: How did the inhibition turn out when `Cc1cc(C(=O)NC2CCCc3c2cnn3-c2cccc(C)c2C)n(C)n1` (stereo not given) was run?
Answer: The inhibition was 68.2% (active).

Question: For `COc1ccc(NC(=O)CN2C(=O)NC3(CCCC3)C2=O)cc1Cl`, which inhibition is on record?
Answer: The inhibition was 54.6% (active).

Question: How did the inhibition turn out when `Oc1c(Cl)cc(CN2CCOCC2)c2cccnc12` was run?
Answer: Its inhibition is 18.4%.
